# Inconclusive results are not listed. A call without a number means that no potency is given here. The source made the active and inactive calls. The call rests on the fitted dose curve; in most records, active means well fitted curve in the direction sought with a large enough effect; inconclusive means small, poorly fitted or top-dose-only effect, or another doubt; inactive means no such curve, though single readings can be large; an effect the other way counts as inactive or inconclusive.
# How the values were obtained:
# [1] = biological target: Glutathione peroxidase 1 (Homo sapiens) (UniProt P07203); test: Primary qHTS Assay for Inhibitors of Recombinant Selenoprotein Glutathione Peroxidase 1 (GPX1) (AID 1845191); further: nearly all actives have a fitted effect of over 65% in size
# How it was run: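 GR-coupled assay: compounds preincubated 30 min at room temperature with GPX1, then reaction started with CHP; final 10 nM GPX1, 1 mM GSH, 0.5 mM CHP, 0.5 mM NADPH, 100 nM GR, 0.01% BSA, pH 7.5 Tris buffer. NADPH fluorescence (340/450 nm) read at 0 and 15 min.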
# [2] = biological target: Phospholipid hydroperoxide glutathione peroxidase GPX4 (Homo sapiens) (UniProt P36969); test: Primary qHTS Assay for Inhibitors of Recombinant Selenoprotein Glutathione Peroxidase 4 (GPX4) (AID 1845192); further: nearly all actives have a fitted effect of over 65% in size; further: potency means the concentration at half of the fitted maximal effect
# How it was run: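 GR-coupled assay: recombinant GPX4 preincubated 30 min with compound at room temperature; final 200 nM GPX4, 1 mM GSH, 0.5 mM cumene hydroperoxide, 0.5 mM NADPH, 100 nM GR, 0.01% BSA, pH 7.5 Tris. NADPH fluorescence (340/450 nm) read at 0 and 15 min.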
# [3] = biological target: Luciferin 4-monooxygenase (Photinus pyralis) (UniProt P08659); test: Primary firefly luciferase (FLuc) qHTS assay for identification of artifact compounds. (AID 1845220); further: nearly all actives have a fitted effect of over 60% in size
# How it was run: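 Enzymatic FLuc inhibition assay: compounds pre-exposed to luciferin/ATP (10 uM each) for 15 min, then purified P. pyralis enzyme at 10 nM added. Read-out: luminescence at 5 min.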
# [4] = system: Nanoluciferase (engineered Oplophorus gracilirostris luciferase); test: Primary Nanoluciferase (NLuc) qHTS assay for identification of artifact compounds. (AID 1845222);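 further: NLuc secreted into diluted conditioned medium of S16 cells; series mostly up to about 54 µM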
# How it was run: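 S16 cell supernatant NLuc, 1:55; cpds qHTS; 15 min RT dark; Nano-Glo substrate 1:100, 5 min; luminescence; Hill fit of % inhibition.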
# [5] = Primary redox qHTS assay for identification of artifact compounds. (AID 1845223)
# How it was run: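 Amplex Red (25 uM) and HRP (250 mU/mL) in HBSS, with compounds for 15 min, then 250 uM DTT for 30 min, room temperature, dark. Fluorescence 525/598 nm read; normalized to DMSO and 10 uM DA3003; Hill fit.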
# [6] = Quantitative High-Throughput drug screen in 47 multiple myeloma cell lines against the NCATS MIPE library collection: FR4_PLB cell viability assay (AID 1918924; further: nearly all actives have a fitted effect of over 35% in size; further: potency means the concentration at half of the fitted maximal effect)
# How it was run: (§1)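 Inhibition of cell viability is measured here. Each line was plated at 500 cells per well, treated with MIPE 4.0 drugs, kept 48 hours at 37C, then assayed for ATP content by CellTiter-Glo luminescence.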
# [7] = Quantitative High-Throughput drug screen in 47 multiple myeloma cell lines against the NCATS MIPE library collection: Delta47_JCRB cell viability assay (AID 1918925; further: nearly all actives have a fitted effect of over 45% in size; further: potency means the concentration at half of the fitted maximal effect)
# How it was run: (§2)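 Myeloma cells (500 per well) were exposed to MIPE 4.0 compounds by pin transfer and incubated 48 hours at 37C, 5% CO2. Viability was read as ATP by CellTiter-Glo luminescence, normalised to DMSO (100%) and media-only (0%) wells.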
# [8] = Quantitative High-Throughput drug screen in 47 multiple myeloma cell lines against the NCATS MIPE library collection: EJM_DSMZ cell viability assay (AID 1918926; further: nearly all actives have a fitted effect of over 30% in size; further: potency means the concentration at half of the fitted maximal effect)
# How it was run: as §2
# [9] = Quantitative High-Throughput drug screen in 47 multiple myeloma cell lines against the NCATS MIPE library collection: AMO1_DSMZ cell viability assay (AID 1918927; further: nearly all actives have a fitted effect of over 30% in size; further: potency means the concentration at half of the fitted maximal effect)
# How it was run: as §2
# [10] = Quantitative High-Throughput drug screen in 47 multiple myeloma cell lines against the NCATS MIPE library collection: ARP1_JJKsccF8 cell viability assay (AID 1918928; further: nearly all actives have a fitted effect of over 40% in size; further: potency means the concentration at half of the fitted maximal effect)
# How it was run: (§3)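 Myeloma cells, 500 per well, were exposed to MIPE 4.0 drugs by pin transfer for 48 h at 37 °C, 5% CO2. Viability was read as ATP luminescence with CellTiter-Glo, normalised to DMSO-only (100%) and medium-only (0%) wells.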
# [11] = Quantitative High-Throughput drug screen in 47 multiple myeloma cell lines against the NCATS MIPE library collection: Karpas620_DSMZ cell viability assay (AID 1918959); further: nearly all actives have a fitted effect of over 30% in size; further: potency means the concentration at half of the fitted maximal effect
# How it was run: as §1
# [12] = Quantitative High-Throughput drug screen in 47 multiple myeloma cell lines against the NCATS MIPE library collection: KMM1_JCRB cell viability assay (AID 1918960); further: nearly all actives have a fitted effect of over 30% in size; further: potency means the concentration at half of the fitted maximal effect
# How it was run: as §3
# [13] = Quantitative High-Throughput drug screen in 47 multiple myeloma cell lines against the NCATS MIPE library collection: ARD_JJKsccE7 cell viability assay (AID 1918929; further: potency means the concentration at half of the fitted maximal effect)
# How it was run: as §2
# Chain of Phospholipid hydroperoxide glutathione peroxidase GPX4 (Homo sapiens) (P36969 whole entry, looked up): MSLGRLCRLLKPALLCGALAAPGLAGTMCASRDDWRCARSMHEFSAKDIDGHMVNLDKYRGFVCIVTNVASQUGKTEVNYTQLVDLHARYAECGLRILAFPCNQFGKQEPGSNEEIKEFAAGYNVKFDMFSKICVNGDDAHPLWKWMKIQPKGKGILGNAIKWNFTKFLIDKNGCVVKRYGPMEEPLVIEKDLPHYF
# Chain of Glutathione peroxidase 1 (Homo sapiens) (P07203 whole entry, looked up): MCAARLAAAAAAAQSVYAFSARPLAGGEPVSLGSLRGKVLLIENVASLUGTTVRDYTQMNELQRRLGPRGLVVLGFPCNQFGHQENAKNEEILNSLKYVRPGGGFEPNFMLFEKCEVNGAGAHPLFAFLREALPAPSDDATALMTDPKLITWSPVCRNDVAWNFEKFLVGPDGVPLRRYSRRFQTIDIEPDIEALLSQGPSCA
Structure (SMILES),Potency [1],Potency [2],Potency [3],Potency [4],Potency [5],Potency [6],Potency [7],Potency [8],Potency [9],Potency [10],Potency [11],Potency [12],Potency [13]
CCc1c2c(nc3ccc(O)cc13)-c1cc3c(c(=O)n1C2)COC(=O)[C@]3(O)CC,inactive,inactive,inactive,inactive,inactive,0.59 µM (active),0.0372 µM (active),0.187 µM (active),0.0118 µM (active),0.187 µM (active),0.743 µM (active),0.132 µM (active),
Cc1cc(C(=O)N2CCN(c3cccc(Cl)c3)CC2)n(-c2ccccc2)n1,inactive,inactive,inactive,inactive,inactive,0.148 µM (active),0.833 µM (active),,0.0332 µM (active),0.59 µM (active),0.0296 µM (active),0.187 µM (active),
COc1ccc2c(OCc3nnc4ccc(-c5ccccc5)nn34)ccnc2c1,inactive,inactive,inactive,inactive,inactive,inactive,inactive,,inactive,inactive,inactive,inactive,
C=CC(=O)Nc1cccc(Oc2nc(Nc3ccc(N4CCN(C)CC4)cc3OC)ncc2Cl)c1,inactive,inactive,inactive,inactive,inactive,,0.0296 µM (active),,,,,,
Cn1cc(-c2ccncc2)c(-c2ccc(OCc3ccc4ccccc4n3)cc2)n1,inactive,inactive,inactive,inactive,,,2.64 µM (active),14.8 µM (active),3.32 µM (active),4.69 µM (active),4.69 µM (active),8.33 µM (active),6.62 µM (active)
C[C@@H](Oc1cc(-n2cnc3ccc(CN4CCN(C)CC4)cc32)sc1C(N)=O)c1ccccc1C(F)(F)F,inactive,inactive,,,,0.0332 µM (active),0.0418 µM (active),23.5 µM (active),0.0743 µM (active),0.105 µM (active),,0.0332 µM (active),
Nc1nc(-c2nn(Cc3ccccc3F)c3ncccc23)nc(N)c1N1CCOCC1,inactive,inactive,,,,inactive,,inactive,20.9 µM (active),inactive,,,
O=C(Nc1cc(C(F)(F)F)cc(C(F)(F)F)c1)c1cc(Cl)ccc1O,inactive,inactive,inactive,,inactive,,1.87 µM (active),1.48 µM (active),0.235 µM (active),1.05 µM (active),0.833 µM (active),0.132 µM (active),0.209 µM (active)
Cc1ccc(-c2ncn(-c3ccc(Nc4nccc(-c5cccc(N6CCOCC6)c5)n4)cc3)n2)cn1,inactive,inactive,,,,0.132 µM (active),0.105 µM (active),0.187 µM (active),0.132 µM (active),0.166 µM (active),0.209 µM (active),0.105 µM (active),0.105 µM (active)
Cn1cncc1[C@@](N)(c1ccc(Cl)cc1)c1ccc2c(c1)c(-c1cccc(Cl)c1)cc(=O)n2C,inactive,inactive,,,,20.9 µM (active),6.62 µM (active),14.8 µM (active),,0.469 µM (active),,9.35 µM (active),
CC(C)Nc1cc(C(F)(F)F)cc2nc(NC(=O)c3cccnc3)nn12,inactive,inactive,inactive,,inactive,,,14.8 µM (active),,,,inactive,
O=C(Nc1cn[nH]c1-c1nc2ccc(CN3CCOCC3)cc2[nH]1)NC1CC1,inactive,inactive,inactive,,inactive,2.35 µM (active),1.48 µM (active),,,4.18 µM (active),5.26 µM (active),2.96 µM (active),3.72 µM (active)
O=C(O)[C@H](Cc1c[nH]c2ccccc12)N1C(=O)c2ccccc2C1=O,inactive,inactive,,,,inactive,,inactive,inactive,inactive,inactive,inactive,
CC(C)c1ccc(Cn2ccc3c4c(N)nc(NC5CC5)nc4ccc32)cc1,inactive,18 µM (active),,,,4.18 µM (active),3.32 µM (active),,,4.18 µM (active),,2.35 µM (active),3.32 µM (active)
CCN(CC)CCCCNc1ncc2cc(-c3cc(OC)cc(OC)c3)c(NC(=O)NC(C)(C)C)nc2n1,inactive,inactive,,,,,9.35 µM (active),23.5 µM (active),26.4 µM (active),23.5 µM (active),26.4 µM (active),18.7 µM (active),23.5 µM (active)
CNC(=O)c1ccccc1Nc1nc(Nc2ccc(N3CCOCC3)cc2OC)ncc1Cl,inactive,inactive,inactive,,inactive,13.2 µM (active),0.148 µM (active),,,0.935 µM (active),,0.296 µM (active),0.0935 µM (active)
O=C(NCCS(=O)(=O)c1ccc(C(F)(F)F)cn1)c1ccc(Cl)cc1,inactive,inactive,,,,inactive,inactive,inactive,inactive,inactive,inactive,inactive,inactive

# — PubChem BioAssay (NCATS)
